# Assay results reported in PubChem BioAssay AID1440 (NMMLSC, 2008).
# Out of some 220,000 compounds screened, fewer than 10 were called active. Inconclusive results (about 92%) are left out. How the calls were made is not given here. The list is a sample of the results.
# Molecular target: Guanine nucleotide-binding protein G(o) subunit alpha (Homo sapiens) + Regulator of G-protein signaling 19 (Homo sapiens) (UniProt P09471+P49795)
# Assay: modulators of human RGS19-Gαo interaction – biochemical, multiplexed bead flow cytometry (AID 1440);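 further: fluorescent Galpha o activated by aluminum fluoride binding bead-coupled RGS19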
# Details: RGS19-Galphao binding, at 10 µM
# Chain of Guanine nucleotide-binding protein G(o) subunit alpha (Homo sapiens) + Regulator of G-protein signaling 19 (Homo sapiens) (P09471 whole entry, looked up): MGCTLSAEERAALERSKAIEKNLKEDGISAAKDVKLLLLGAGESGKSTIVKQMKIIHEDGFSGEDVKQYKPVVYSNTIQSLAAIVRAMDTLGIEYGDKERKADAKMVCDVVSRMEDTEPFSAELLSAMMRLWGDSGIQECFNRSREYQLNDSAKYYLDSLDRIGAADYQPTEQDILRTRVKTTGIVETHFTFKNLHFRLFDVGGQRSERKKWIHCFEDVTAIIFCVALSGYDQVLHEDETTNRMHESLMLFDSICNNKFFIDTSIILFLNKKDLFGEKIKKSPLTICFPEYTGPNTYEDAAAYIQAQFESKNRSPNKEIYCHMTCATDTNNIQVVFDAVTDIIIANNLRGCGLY
# Chain of Guanine nucleotide-binding protein G(o) subunit alpha (Homo sapiens) + Regulator of G-protein signaling 19 (Homo sapiens) (P49795 whole entry, looked up): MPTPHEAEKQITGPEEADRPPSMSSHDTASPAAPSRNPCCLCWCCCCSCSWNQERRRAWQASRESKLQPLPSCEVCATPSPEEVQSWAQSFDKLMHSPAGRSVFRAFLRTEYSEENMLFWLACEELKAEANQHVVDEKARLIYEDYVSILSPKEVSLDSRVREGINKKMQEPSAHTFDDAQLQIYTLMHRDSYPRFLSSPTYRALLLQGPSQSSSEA
row,Compound,binding response (% of control) [%]
1,O=C(c1ccccc1)N1CCCCCC1,58.2
2,O=C(NC1CCCC1)C1CCC(CNS(=O)(=O)c2cccs2)CC1 (configuration not stated),88.8
3,CCOC(=O)c1ccc(N2CN=C3SCC(=O)N3C2)cc1,94.6
4,COc1ccc(-c2[nH]nc3c2C(c2ccsc2)C(C#N)=C(N)O3)cc1 (configuration not stated),80.2
5,COc1ccccc1NC(=O)CSc1nnc(C2CCCCC2)n1C,50.3
6,CC/C(Cc1ccccc1)=N/NC(=O)c1cccc(Br)c1,130
7,COC(=O)c1c(CSc2cccc(C)c2)noc1C(=O)NCc1ccco1,102
8,CC(C)COCC1CC2(CC(C)C(=O)CC2=O)C(=O)O1 (configuration not stated),56.6
9,CCc1nnc(NC(=O)COC(=O)CN2C(=O)c3ccccc3C2=O)s1,62.2
10,COCCn1c(SCC(=O)c2ccc3c(c2)OCCO3)nnc1C(C)C,59.5
11,Cc1onc(-c2c(Cl)cccc2Cl)c1C(=O)Nn1cnnc1,102
12,CCc1ncc(C(=O)c2ccc(OC)cc2)n1C,108
13,O=C(CN1CCCCCC1=O)OCc1ncc(-c2ccccc2)o1,96.5
14,O=C1Nc2ccccc2/C1=C\c1cccn1-c1ccc(OC(F)(F)F)cc1,63.3
15,Cc1ccc(C(=O)CSc2nc(N)cc(=O)[nH]2)cc1,64.8
16,C/C(=N\NC(=O)CSc1nc2nc(C)cc(C)n2n1)c1ccccc1,96.1
17,O=C(NCCCCC(NC(=O)c1ccc([N+](=O)[O-])cc1)C(=O)O)c1ccc([N+](=O)[O-])cc1 (configuration not stated),95.5
18,CCOC(=O)Cn1nc(/C=C/c2ccc(C)cc2)ccc1=O,-18.6
19,COC(=O)c1sccc1-c1ccc(C(=O)Nc2ccccc2)o1,122
20,Cc1ccc(-c2cc(C(=O)OCC(=O)Nc3cc(C)on3)c3ccccc3n2)c(C)c1,81.7
21,O=C(CSc1nc2ccccc2c(=O)n1CC1CCCO1)NCC1CCCO1 (configuration not stated),94.2
22,COC(=O)C(NC(=O)Nc1ccccc1OC)C(C)C (configuration not stated),93.4
23,CCOC(=O)C1=C(C)NC2=C(C(=O)c3ccccc32)C1c1cccnc1 (configuration not stated),104

row,Compound,binding response (% of control) [%]
1,CC(=O)Nc1ccc(OCC=C(Cl)Cl)cc1,82.1
2,O=C(NCc1ccccc1)c1ccccc1OCC(=O)N1CCCCC1,38.1
3,NC(=S)N/N=C1\CCSc2ccc(Cl)cc21,69
4,Cc1ccc(S(=O)(=O)c2c(N)n(Cc3ccco3)c3nc4ccccc4nc23)cc1C,92.1
5,Cc1ccc(C(=O)NNC(=O)C2CCN(Cc3ccccc3)CC2)cc1,96.2
6,CC1(C)C2CCC1(CS(=O)(=O)NCc1ccc(C(=O)O)cc1)C(=O)C2 (configuration not stated),107
7,C[C@H](NS(=O)(=O)c1ccccc1F)C(=O)OCC(=O)N1CCc2ccccc21,106
8,CC(=O)c1cc2c(cc1NS(=O)(=O)c1ccccc1)OCO2,94.9
9,Clc1ccc(Cc2noc(CN3CCN(c4ccccc4)CC3)n2)c(Cl)c1,-14.4
10,CC1(C)Cc2c(c(N3CCOCC3)nc3snc(N)c23)CO1,20.9
11,O=S1(=O)C=CC(N2CCOCC2)C1 (configuration not stated),162
12,CCC(=O)NCCc1cc2cc(C)c(C)cc2[nH]c1=O,96.3
13,Cc1noc(C)c1C(=O)Nc1cccnc1,77.2
14,Cc1ccc(S(=O)(=O)N2CCSC2)cc1C,113
15,COC(=O)Cc1c(C)nc2nc(-c3ccc(Cl)cc3)[nH]n2c1=O,112
16,CC(C)(C#N)NC(=O)c1ccco1,87.8
17,Cc1cc2cc(CN(Cc3ccco3)C(=O)NCc3ccccc3)c(=O)[nH]c2cc1C,98.1
18,COc1ccc(-c2nc(-c3ccccc3)nc(N3CCN(C)CC3)c2C#N)cc1,114
19,O=S1(=O)CCN2C(Cc3ccc(SC(F)F)cc3)=CSC2=N1,121
20,Cc1ccc(Cl)c(NC(=O)COC(=O)c2ccccc2C(=O)c2ccc(Cl)c([N+](=O)[O-])c2)c1Cl,115
21,CCCCN1c2ccccc2N(CCCO)c2cc(C)nnc21,99
22,O=C(NCC(c1cccnc1)N1CCN(c2ccc(F)cc2)CC1)C1CCCCC1 (configuration not stated),104
23,CC12CC(c3ccccc3O1)N(C(=O)c1ccco1)C(=O)N2c1ccccc1 (configuration not stated),95.1

row,Compound,binding response (% of control) [%]
1,Cn1cnnc1SCC(=O)N1N=C2/C(=C/c3ccco3)CCCC2C1c1ccco1 (configuration not stated),61.5
2,CC(NS(=O)(=O)c1cccc(Cl)c1)C(=O)Nc1ccc(-c2nc3ccccc3s2)cc1 (configuration not stated),115
3,Cc1nn(Cc2ccc(Cl)cc2)c(C)c1N,8.58
4,CC(C)SCCCCOc1ccc2ccccc2c1,88.9
5,CCOC(=O)c1nnn(-c2nc(N3CCCC3)nc(N3CCCC3)n2)c1-c1ccccc1,112
6,CN(C)S(=O)(=O)c1ccc(C(=O)Nc2nnc(SCc3ccccc3)s2)cc1,-32.2
7,Cc1cc(C)n(C2CCCCC2OC(=O)c2ccccc2)n1 (configuration not stated),110
8,CC1CN(S(=O)(=O)c2cccc(-c3cn4ccccc4n3)c2)CC(C)O1 (configuration not stated),105
9,O=C(CSc1nnc(COc2ccc(Cl)cc2)o1)N1c2ccccc2CCc2ccccc21,98.2
10,COc1ccc(Cc2nc3ccc(S(N)(=O)=O)cc3[nH]2)cc1OC,56.5
11,COc1ccc(C(=O)CN(C(=O)c2ccc(Cl)cc2)N2C(=O)C3CCCCC3C2=O)cc1 (configuration not stated),103
12,Cc1c(NC(=O)CSc2nc3c(cnn3-c3ccccc3)c(=O)[nH]2)c(=O)n(-c2ccccc2)n1C,125
13,CC(C)CC1=C/C(=C/c2ccc(-c3ccccc3)o2)C(=O)O1,71.1
14,Cc1ccc(Cl)c(OCCN2CCCC(C)C2)c1 (configuration not stated),118
15,Cc1cc(=O)n2[nH]c(SCc3ccccc3)nc2n1,102
16,O=C(c1ccccc1F)N1CCN(c2ccccc2)CC1,64.3
17,Cn1cc(CN(CCCN2CCOCC2)C(=S)Nc2cccc(Cl)c2)c2ccccc21,-17
18,COC(=O)c1cc(OC)c(OC)cc1NC(=S)N1CCCC(CO)C1 (configuration not stated),98.1
19,Cc1ccc(NC(=O)N(Cc2ccco2)Cc2cc3cc(C)cc(C)c3nc2Cl)cc1,92.8
20,CCOc1ccc(-c2nnc(N)o2)cc1,71.8
21,CC(=O)Nc1ccc(NC(=O)Oc2ccccc2)cc1,99.1
22,CCOC(=O)c1c(C)n(-c2ccc(OC)cc2)c2c(C/C(C)=N/O)c(Br)c(OC)c(O)c12,120
23,COc1cccc(C2=CC(c3ccc(OC)c(OC)c3OC)n3nnnc3N2)c1 (configuration not stated),102

row,Compound,binding response (% of control) [%]
1,O=Nc1c(O)n(Cc2ccc(Cl)c(Cl)c2)c2ccccc12,70.4
2,CCOC(=O)c1nnc(-c2cccs2)nc1NC(C)C,220
3,CCOC(=O)c1nnn(-c2nc(OC)nc(N3CCCCC3)n2)c1-c1ccccc1,69.6
4,O=C(c1cnccn1)N(Cc1cccs1)C1(C(=O)NC2CCCCC2)CCCCC1,-941
5,COc1ccc(Br)cc1-c1noc(-c2ccncc2)n1,92.5
6,Cc1ccc(C(=O)NC(=S)N2CCN(C)CC2)cc1,97.8
7,CC(=O)c1nc2ccccc2n1S(=O)(=O)c1ccc(C)cc1,97.2
8,Clc1ccc(/C=N/N2CCN(Cc3ccccc3Cl)CC2)cc1,100
9,COc1ccc(N2CCN(C(=O)CSc3nnnn3-c3ccc4c(c3)OCCO4)CC2)cc1,94.7
10,COc1ccc(N(C(=O)Cn2nnc3ccccc32)C(C(=O)NCc2ccco2)c2cccnc2)cc1 (configuration not stated),110
11,CC(C)(C)OC(=O)N1CCOCCOCCNCCOCCOCC1,98.6
12,CN=C(Nc1cc(C)nn1-c1ccccc1)c1ccccc1,113
13,COCCCNC(=O)c1ccc(NS(C)(=O)=O)cc1,96.8
14,Cc1ccc(CNCC2CCCO2)o1 (configuration not stated),96.8
15,COc1ccc2c(c1)c(C(=O)CNc1nc(C)cs1)c(C)n2C,44.3
16,FC(F)Oc1ccc(-c2c[n+]3c(n2-c2ccccc2)CCCCC3)cc1,256
17,Cc1nn(Cc2ccc(F)cc2)c(C)c1NC(=O)c1cnn2cccnc12,109
18,CC1=C(C(N)=O)C(c2cccc(OCc3ccccc3)c2)n2nnnc2N1 (configuration not stated),91.9
19,Cc1ccc(Cl)cc1N(Cc1ccc(C(=O)NCc2cccnc2)cc1)S(=O)(=O)c1ccccc1,98.3
20,CCCCCOc1ccc(NC(=O)CCCC(=O)O)cc1,81.9
21,C#CCn1cnc2c(cnn2-c2ccc(C)c(C)c2)c1=O,106
22,COc1ccc(C(=O)CSc2nc3ncccc3[nH]2)cc1OC,52.5
23,CCn1cc(C(=O)NCC2CCCO2)c2cc(OC)c(OC)cc2c1=O (configuration not stated),103

row,Compound,binding response (% of control) [%]
1,Cc1cc(C)nc(SCC(=O)N2CCC(C(N)=O)CC2)n1,105
2,CCC(=O)N1CCc2cc(S(=O)(=O)NC(Cc3ccccc3)C(=O)Nc3nccs3)ccc21 (configuration not stated),-46.3
3,O=c1[nH]c2cc3c(cc2cc1CN(Cc1ccc2c(c1)OCO2)Cc1nnnn1CC1CCCO1)OCO3 (configuration not stated),90.7
4,Cc1ccc(/C=C2\CCCC3=C2NC(=S)NC3c2ccc(C)cc2)cc1 (configuration not stated),203
5,C=CCn1c2ccccc2c2nnc(SCN3C(=O)c4ccccc4C3=O)nc21,77.7
6,CCCC(C)NC(=O)Cc1ccccc1[N+](=O)[O-] (configuration not stated),110
7,O=C(CN1CCSCC1)N1CCc2[nH]c3ccc(Br)cc3c2C1,66.9
8,CCc1ccc(OCC(=O)Nc2cc(S(=O)(=O)CC)ccc2O)cc1,89.9
9,Cc1ccc(NC(CC(=O)c2ccccc2)c2ccc(F)cc2)cc1 (configuration not stated),100
10,O=C1COc2ccc(C(=O)NCc3ccc4c(c3)OCO4)cc2N1,104
11,CC(NC(=O)C(=O)NN=C1CCCCCCCCCCC1)c1ccccc1 (configuration not stated),101
12,COc1ccc(-c2nn[nH]n2)cc1OC,116
13,O=C(CN1CCOCC1)Nc1ncc(Cc2ccccc2Cl)s1,108
14,Clc1ccc(-c2nn3c(C4COc5ccccc5O4)nnc3s2)cc1 (configuration not stated),17.6
15,C/C(CC(=O)Nc1cccc(Cl)c1C)=N\NC(=O)C(=O)NCC(C)C,105
16,COC(=O)CNC(=O)COC(=O)c1ccc(OC)c([N+](=O)[O-])c1,98.3
17,CCN1CCN(C(c2cccs2)C(C)NC(=O)c2c(F)cccc2F)CC1 (configuration not stated),114
18,BrC(/C=C\c1ccccc1)=N/Nc1nc(N2CCOCC2)nc(N2CCOCC2)n1,98.4
19,O=C(c1ccccc1NS(=O)(=O)c1ccc(Br)s1)N1CCCC1,102
20,Cc1cc(C)c(C#N)c(SCC(=O)N2CCCCC2)n1,91.6
